Columns and labels:
[1] = target: T1, Testis-specific serine/threonine-protein kinase 1 (Homo sapiens) (UniProt Q9BXA7); conditions: at 1 µM
T1 sequence (whole entry): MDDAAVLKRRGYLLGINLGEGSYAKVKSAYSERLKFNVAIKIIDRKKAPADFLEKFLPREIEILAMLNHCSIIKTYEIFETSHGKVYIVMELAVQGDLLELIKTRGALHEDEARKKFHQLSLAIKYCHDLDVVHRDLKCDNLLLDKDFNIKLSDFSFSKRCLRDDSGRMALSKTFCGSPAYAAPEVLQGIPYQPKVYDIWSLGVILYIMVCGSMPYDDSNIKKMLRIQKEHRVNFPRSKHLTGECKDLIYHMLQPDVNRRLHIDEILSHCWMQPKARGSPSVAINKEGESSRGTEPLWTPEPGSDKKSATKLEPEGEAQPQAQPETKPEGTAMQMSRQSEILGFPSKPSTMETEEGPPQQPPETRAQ

[2] = target: T1, Testis-specific serine/threonine-protein kinase 1 (Homo sapiens); conditions: at 10 µM
[3] = target: T2, Testis-specific serine/threonine-protein kinase 2 (Homo sapiens) (UniProt Q96PF2); conditions: at 10 µM
T2 sequence (whole entry): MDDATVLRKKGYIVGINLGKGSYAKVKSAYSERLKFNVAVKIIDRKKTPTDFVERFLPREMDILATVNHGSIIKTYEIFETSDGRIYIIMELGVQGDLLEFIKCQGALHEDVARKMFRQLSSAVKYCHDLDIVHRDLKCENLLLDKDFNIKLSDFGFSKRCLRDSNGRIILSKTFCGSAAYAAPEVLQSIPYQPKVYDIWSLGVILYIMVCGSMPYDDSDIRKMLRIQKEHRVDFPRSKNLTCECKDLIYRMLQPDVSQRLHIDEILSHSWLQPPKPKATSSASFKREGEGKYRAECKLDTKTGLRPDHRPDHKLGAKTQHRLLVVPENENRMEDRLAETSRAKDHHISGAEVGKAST

[4] = target: T3, Tyrosine-protein kinase Tec (Homo sapiens) (UniProt P42680); conditions: at 1 µM
T3 sequence (whole entry): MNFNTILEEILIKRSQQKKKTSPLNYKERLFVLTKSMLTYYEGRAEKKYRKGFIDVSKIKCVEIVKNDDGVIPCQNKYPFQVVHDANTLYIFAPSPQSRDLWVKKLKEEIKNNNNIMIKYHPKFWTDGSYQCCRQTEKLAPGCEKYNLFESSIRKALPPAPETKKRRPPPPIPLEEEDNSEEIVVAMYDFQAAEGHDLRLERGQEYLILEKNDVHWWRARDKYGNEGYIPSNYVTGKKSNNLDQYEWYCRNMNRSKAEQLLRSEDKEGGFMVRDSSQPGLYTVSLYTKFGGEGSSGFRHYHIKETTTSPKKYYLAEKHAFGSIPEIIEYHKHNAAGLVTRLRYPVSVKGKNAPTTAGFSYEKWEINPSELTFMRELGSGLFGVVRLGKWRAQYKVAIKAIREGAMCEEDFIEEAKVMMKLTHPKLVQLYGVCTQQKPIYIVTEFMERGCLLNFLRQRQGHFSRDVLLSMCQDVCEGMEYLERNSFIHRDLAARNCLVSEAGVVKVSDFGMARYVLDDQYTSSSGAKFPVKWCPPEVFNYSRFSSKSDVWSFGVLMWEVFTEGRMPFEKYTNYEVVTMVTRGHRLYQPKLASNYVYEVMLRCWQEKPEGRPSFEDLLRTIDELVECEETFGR

[5] = target: T3, Tyrosine-protein kinase Tec (Homo sapiens); conditions: at 10 µM
[6] = target: Angiopoietin-1 receptor (Homo sapiens) (UniProt Q02763); conditions: at 1 µM
Sequence of Angiopoietin-1 receptor (Homo sapiens) (Q02763 whole entry): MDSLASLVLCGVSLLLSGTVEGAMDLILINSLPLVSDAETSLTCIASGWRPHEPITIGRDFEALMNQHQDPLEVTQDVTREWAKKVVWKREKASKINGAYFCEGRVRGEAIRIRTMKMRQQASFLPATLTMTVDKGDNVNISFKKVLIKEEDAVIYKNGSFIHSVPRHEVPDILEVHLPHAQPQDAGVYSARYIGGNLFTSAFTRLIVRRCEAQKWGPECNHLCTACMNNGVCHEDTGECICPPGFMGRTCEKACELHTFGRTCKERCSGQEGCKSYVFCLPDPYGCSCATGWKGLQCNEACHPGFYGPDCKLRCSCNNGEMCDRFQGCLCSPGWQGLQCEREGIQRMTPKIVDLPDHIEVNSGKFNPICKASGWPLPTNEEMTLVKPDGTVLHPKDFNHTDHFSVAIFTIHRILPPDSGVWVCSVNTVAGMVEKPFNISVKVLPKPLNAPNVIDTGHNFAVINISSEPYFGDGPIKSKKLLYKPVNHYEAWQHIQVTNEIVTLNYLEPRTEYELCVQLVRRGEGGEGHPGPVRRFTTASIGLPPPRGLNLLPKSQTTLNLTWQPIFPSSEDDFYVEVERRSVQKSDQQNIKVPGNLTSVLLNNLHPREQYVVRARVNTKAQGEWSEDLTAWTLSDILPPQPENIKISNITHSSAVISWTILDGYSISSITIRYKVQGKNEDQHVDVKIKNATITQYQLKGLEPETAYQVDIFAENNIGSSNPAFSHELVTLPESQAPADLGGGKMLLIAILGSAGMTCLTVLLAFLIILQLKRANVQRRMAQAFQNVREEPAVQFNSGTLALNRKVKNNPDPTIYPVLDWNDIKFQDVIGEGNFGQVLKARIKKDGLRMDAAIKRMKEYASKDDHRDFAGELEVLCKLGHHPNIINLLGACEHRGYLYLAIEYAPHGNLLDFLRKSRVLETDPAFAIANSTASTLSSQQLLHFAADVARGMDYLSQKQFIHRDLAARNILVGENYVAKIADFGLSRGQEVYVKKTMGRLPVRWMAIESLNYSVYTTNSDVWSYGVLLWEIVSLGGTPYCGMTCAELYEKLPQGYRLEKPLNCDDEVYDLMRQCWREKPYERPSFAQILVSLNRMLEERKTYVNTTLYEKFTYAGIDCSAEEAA

[7] = target: Angiopoietin-1 receptor (Homo sapiens) (UniProt Q02763); conditions: at 10 µM
[8] = target: High affinity nerve growth factor receptor (Homo sapiens) (UniProt P04629); conditions: at 1 µM
Sequence of High affinity nerve growth factor receptor (Homo sapiens) (P04629 33-796 limits assumed): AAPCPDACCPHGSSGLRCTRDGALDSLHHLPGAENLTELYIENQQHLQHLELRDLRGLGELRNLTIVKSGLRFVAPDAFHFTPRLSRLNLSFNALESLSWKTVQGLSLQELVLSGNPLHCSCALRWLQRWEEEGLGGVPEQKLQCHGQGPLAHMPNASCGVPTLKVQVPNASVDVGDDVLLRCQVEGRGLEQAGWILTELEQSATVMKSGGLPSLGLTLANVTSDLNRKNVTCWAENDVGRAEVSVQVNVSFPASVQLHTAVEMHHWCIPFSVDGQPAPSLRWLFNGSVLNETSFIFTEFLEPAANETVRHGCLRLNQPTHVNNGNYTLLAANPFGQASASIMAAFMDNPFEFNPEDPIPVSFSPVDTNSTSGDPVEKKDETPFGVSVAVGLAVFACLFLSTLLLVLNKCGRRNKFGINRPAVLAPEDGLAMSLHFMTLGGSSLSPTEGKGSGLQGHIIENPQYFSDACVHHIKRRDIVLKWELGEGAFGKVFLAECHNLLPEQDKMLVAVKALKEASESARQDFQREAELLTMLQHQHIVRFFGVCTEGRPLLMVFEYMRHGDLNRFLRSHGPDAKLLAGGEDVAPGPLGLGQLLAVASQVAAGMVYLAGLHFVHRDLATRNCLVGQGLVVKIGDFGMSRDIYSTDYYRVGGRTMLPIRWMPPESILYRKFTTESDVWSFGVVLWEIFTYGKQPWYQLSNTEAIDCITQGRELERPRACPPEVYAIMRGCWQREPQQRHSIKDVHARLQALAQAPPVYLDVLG

[9] = target: High affinity nerve growth factor receptor (Homo sapiens) (UniProt P04629); conditions: at 10 µM
[10] = target: BDNF/NT-3 growth factors receptor (Homo sapiens) (UniProt Q16620); conditions: at 1 µM
Sequence of BDNF/NT-3 growth factors receptor (Homo sapiens) (Q16620 32-822 limits assumed): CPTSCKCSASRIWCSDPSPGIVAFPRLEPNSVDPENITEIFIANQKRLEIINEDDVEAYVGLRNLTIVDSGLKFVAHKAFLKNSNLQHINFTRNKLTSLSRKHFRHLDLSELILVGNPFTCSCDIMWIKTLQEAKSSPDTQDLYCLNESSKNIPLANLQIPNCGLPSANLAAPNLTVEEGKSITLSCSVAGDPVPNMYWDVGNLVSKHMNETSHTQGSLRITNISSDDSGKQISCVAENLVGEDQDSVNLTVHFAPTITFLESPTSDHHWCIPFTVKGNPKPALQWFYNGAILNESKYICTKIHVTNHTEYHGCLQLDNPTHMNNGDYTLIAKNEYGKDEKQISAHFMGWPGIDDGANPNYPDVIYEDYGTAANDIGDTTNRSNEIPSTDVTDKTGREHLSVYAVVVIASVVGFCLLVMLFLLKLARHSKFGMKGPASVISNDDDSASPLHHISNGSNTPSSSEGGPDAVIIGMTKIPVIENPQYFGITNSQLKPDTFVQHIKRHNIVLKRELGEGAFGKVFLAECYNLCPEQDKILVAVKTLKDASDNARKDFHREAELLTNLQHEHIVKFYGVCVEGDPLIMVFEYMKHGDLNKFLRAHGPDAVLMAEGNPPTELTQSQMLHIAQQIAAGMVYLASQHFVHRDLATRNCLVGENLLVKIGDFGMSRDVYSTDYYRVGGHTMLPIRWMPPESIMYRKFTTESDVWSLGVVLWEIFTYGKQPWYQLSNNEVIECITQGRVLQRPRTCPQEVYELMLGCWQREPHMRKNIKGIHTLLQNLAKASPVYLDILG

SMILES | residual activity [1] [%] | residual activity [2] [%] | residual activity [3] [%] | residual activity [4] [%] | residual activity [5] [%] | residual activity [6] [%] | residual activity [7] [%] | residual activity [8] [%] | residual activity [9] [%] | residual activity [10] [%]
c1ccc(-c2n[nH]cc2-c2ccnc3ccccc23)nc1 | 91 | 92 | 93 | 88 | 91 | 91 | 90 | 72 | 76 | 
CC#CC(=O)Nc1cc2c(Nc3ccc(F)c(Cl)c3)ncnc2cn1 | 98 | 81 | 82 | 62 | 70 | 52 | 57 | 91 | 111 | 110
Ic1cccc(CSc2nnc(-c3ccncc3)o2)c1 | 78 | 86 | 82 | 90 | 64 | 104 | 84 | 87 | 64 | 32
Cc1cncc2cccc(S(=O)(=O)N3CCCN(C(=O)CN)C[C@H]3C)c12 | 95 | 79 | 94 | 100 | 77 | 78 | 40 | 64 | -1 | 
Cc1cccc(-c2[nH]c(C(C)(C)C)nc2-c2ccc3c(c2)OCO3)n1 | 101 | 90 | 94 | 97 | 91 | 101 | 83 | 92 | 106 | 
Cc1ccc(NC2=CC(=O)c3sc(C)nc3C2=O)cc1 | 92 | 98 | 86 | 85 | 93 | 100 | 99 | 89 | 88 | 102
Cc1nc(-c2ccccc2)c(-c2ccncc2)o1 | 100 | 88 | 98 | 103 | 42 | 100 | 122 | 117 | 95 | 55
Oc1ccc(Nc2nc(-c3ccc(Cl)cc3)cs2)cc1 | 110 | 87 | 105 | 100 | 78 | 113 | 131 | 108 | 64 | 74
O=C1Nc2cc(Br)ccc2/C1=C1/Nc2ccccc2/C1=N\O | 86 | 90 | 62 | 15 | 13 | 67 | 79 | 0 | 0 | -1
O=C(Nc1cccc(Nc2cc(Nc3cccc(C(F)(F)F)c3)ncn2)c1)C1CC1 | 101 | 87 | 77 | 96 | 27 | 60 | 70 | 68 | 9 | 76
CO[C@H]1C[C@@H]2CC[C@@H](C)[C@@](O)(O2)C(=O)C(=O)N2CCCC[C@H]2C(=O)O[C@H]([C@H](C)C[C@@H]2CC[C@@H](O)[C@H](OC)C2)CC(=O)[C@H](C)/C=C(\C)[C@@H](O)[C@@H](OC)C(=O)[C@H](C)C[C@H](C)/C=C/C=C/C=C/1C | 86 | 80 | 106 | 96 | 90 | 79 | 96 | 89 | 41 | 102
O=C1NC(=O)c2c1c1c3ccccc3[nH]c1c1[nH]c3cc(Br)ccc3c21 | 110 | 91 | 86 | 98 | 82 | 94 | 81 | 37 | 27 | 74
CC(C)n1cnc2/c(=N/c3cccc(Cl)c3)nc(NCCO)[nH]c21 | 94 | 60 | 81 | 71 | 31 | 91 | 89 | 24 | 1 | 8
Cc1ccc(S(=O)(=O)/C=C/C#N)cc1 | 91 | 107 | 91 | 95 | 90 | 115 | 118 | 105 | 92 | 117
CNc1cc2c(Nc3cccc(Br)c3)ncnc2cn1 | 93 | 90 | 103 | 96 | 52 | 90 | 89 | 69 | 53 | 64
CC[n+]1c(/C=C/N(C)c2ccccc2)n(-c2ccccc2)c2ccc(-c3nc4ccccc4s3)cc21 | 102 | 73 | 78 | 77 | 27 | 103 | 30 | 85 | 34 | 67
COc1cccc(-c2cc(=O)c3ccccc3o2)c1N | 103 | 89 | 86 | 87 | 91 | 108 | 106 | 99 | 92 | 105
COc1cc2ncnc(Nc3ccc(O)c(Br)c3)c2cc1OC | 87 | 62 | 91 | 76 | 34 | 61 | 53 | 82 | 44 | 110
Cc1nc2cc3nc(-c4cccs4)cnc3cc2n1C | 102 | 85 | 93 | 83 | 101 | 81 | 61 | 72 | 27 | 69
Oc1n[nH]c2nnc(-c3c(-c4ccccc4)nn4ccccc34)cc12 | 82 | 93 | 83 | 85 | 66 | 97 | 93 | 83 | 70 | 98
O=c1c2ccccc2[nH]c(=S)n1CCN1CCC(=C(c2ccc(F)cc2)c2ccc(F)cc2)CC1 | 101 | 86 | 70 | 94 | 44 | 87 | 59 | 82 | 87 | 44

SMILES | residual activity [1] [%] | residual activity [2] [%] | residual activity [3] [%] | residual activity [4] [%] | residual activity [5] [%] | residual activity [6] [%] | residual activity [7] [%] | residual activity [8] [%] | residual activity [9] [%] | residual activity [10] [%]
COc1ccc(OC)c2c(=S)c3ccccc3[nH]c12 | 90 | 94 | 90 | 92 | 84 | 94 | 94 | 78 | 57 | 88
Nc1cccc(-c2cc3c(Oc4cccc(O)c4)ncnc3[nH]2)c1 | 101 | 71 | 78 | 17 | 0 | 18 | 1 | 61 | 6 | 74
Nc1nc(Nc2ccc(S(N)(=O)=O)cc2)nn1C(=S)Nc1c(F)cccc1F | 16 | 12 | 12 | 78 | 23 | -1 | -2 | 0 | -1 | 0
CO[C@H]1[C@@H](OC)C[C@H](C)[C@@H](OC)C2=CC(=O)C=C(NC(=O)/C(C)=C/C=C/[C@H](OC)[C@@H](OC(N)=O)/C(C)=C/[C@@H]1C)C2=O | 100 | 88 | 75 | 89 | 84 | 84 | 76 | 120 | 118 | 113
Cn1cc(/C=C2\C(=O)Nc3ccc(S(N)(=O)=O)cc32)c2ccccc21 | 19 | 14 | 72 | 52 | 6 | 86 | 73 | 1 | 1 | 23
COc1ccc(S(=O)(=O)N(CCO)c2ccccc2CN(C)C/C=C/c2ccc(Cl)cc2)cc1 | 97 | 81 | 86 | 102 | 36 | 118 | 66 | 87 | 47 | 86
Cc1cc(Nc2nc(-c3ccccc3)nc3ccccc23)n[nH]1 | 72 | 25 | 67 | 38 | 4 | 77 | 6 | -2 | -1 | 1
CCC(=O)Nc1ccc2ncnc(Nc3cccc(Br)c3)c2c1 | 93 | 90 | 102 | 86 | 90 | 81 | 70 | 97 | 96 | 77
Cn1nc2c3c(cccc31)C(=O)c1ccccc1-2 | 100 | 79 | 76 | 90 | 69 | 104 | 79 | 46 | 9 | 
O=C(O)c1ccc2c3c1cccc3c(=O)n1c3ccccc3nc21 | 106 | 79 | 108 | 99 | 82 | 106 | 99 | 78 | 19 | 86
CC(=O)O/N=C1\C(=C2\C(=O)Nc3cc(Br)ccc32)Nc2ccccc21 | 92 | 86 | 92 | 59 | 21 | 86 | 87 | 6 | 0 | 29
Cc1cc2ncc(-c3ccccc3)nc2cc1C | 101 | 97 | 91 | 90 | 71 | 98 | 89 | 106 | 81 | 94
Nc1n[nH]c2nnc(-c3c(-c4ccccc4)nn4ccccc34)cc12 | 87 | 90 | 86 | 82 | 50 | 94 | 72 | 68 | 24 | 94
CN(C)c1ccc(/C=C2\C(=O)Nc3ccccc32)cc1 | 104 | 101 | 97 | 87 | 68 | 83 | 70 | 10 | 3 | 46
Oc1ccc(-c2nc(-c3ccc(F)cc3)c(-c3ccncc3)[nH]2)cc1 | 112 | 83 | 113 | 87 | 55 | 109 | 49 | 107 | 83 | 99
N#CCCc1ccc2c(c1)-c1[nH]c3ccc([N+](=O)[O-])cc3c1CC(=O)N2 | 39 | 21 |  |  | 29 |  |  | 54 | 23 | 71
Oc1c2ccccc2c2c3c(cccc13)N=N2 | 75 | 49 | 86 | 89 | 57 | 95 | 63 | 10 | -1 | 32
CC(C)n1cnc2c(NCc3ccccc3)nc(NCCCO)nc21 | 90 | 89 | 81 | 90 | 89 | 104 | 87 | 93 | 94 | 88
CCN(CC)CCCCN1c2ccccc2Oc2ccc(Cl)cc21 | 105 | 102 | 98 | 92 | 78 | 105 | 71 | 90 | 101 | 107
COc1cc2ncnc(N3CCN(C(=O)Nc4ccc(Oc5ccccc5)cc4)CC3)c2cc1OC | 88 | 76 | 117 | 83 | 98 | 69 | 69 | 71 | 30 | 39
